According to PubChem BioAssay AID1159580 (chemical genetic matrix, 2015):
Values joined by “and” are separate entries in the source; they are usually repeats but may differ in a detail not shown here. Equal entries are not always repeated. The campaign covered roughly 5,500 compounds. About 2,000 (36%) were called active. Roughly 18% stayed inconclusive and do not appear here. Cut-off read from the data, not from the text of the source: active = normalized growth mostly below about 0.91 (no sharp cut-off); inconclusive = no clear call, values can overlap the other calls; inactive = mostly above about 0.92. This is one part of the list.

Test: chemical genetic growth profiling, strain panel (AID 1159580);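 note: tested at 20 µM; growth read once vehicle control cultures reached saturation at 30 °C; 1 = growth at the plate median or of vehicle wells; lower values mean less growth of the strain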
Conditions: growth OD

Measured: normalized growth

O=C(O)C1CCCNC1 (stereo unspecified)
inactive: S. cerevisiae deletion strains, locus YJR075W, strain HOC1, active compounds read low 1.01 | S. cerevisiae deletion strains, locus YKL009W, strain mrt4, active compounds read low 1.02 | S. cerevisiae deletion strains, locus YKL068W, active compounds read low 1.01 | S. cerevisiae deletion strains, locus YKL085W, strain MDH1 (second series), active compounds read low 1.01 | S. cerevisiae deletion strains, locus YKL085W, strain MDH1, active compounds read low 1.01 | S. cerevisiae deletion strains, locus YKL160W, strain elf1, active compounds read low 1.01 | S. cerevisiae deletion strains, locus YKL190W, strain CNB1, active compounds read low 1.01 | S. cerevisiae deletion strains, locus YKR001C, strain vps1, active compounds read low 1.01 | S. cerevisiae deletion strains, locus YKR026C, strain gcn3, active compounds read low 1.03 | S. cerevisiae deletion strains, locus YKR091W, strain srl3, active compounds read low 1.01 | S. cerevisiae deletion strains, locus YLL001W, strain dnm1, active compounds read low 1.04 | S. cerevisiae deletion strains, locus YLL026W, active compounds read low 1.01 | S. cerevisiae deletion strains, locus YLL041C, strain sdh2, active compounds read low 1.02 | S. cerevisiae deletion strains, locus YLR027C, strain aat2, active compounds read low 1.02 | S. cerevisiae deletion strains, locus YLR039C, strain RIC1, active compounds read low 1.01 | S. cerevisiae deletion strains, locus YLR058C, strain SHM2, active compounds read low 1.01 | S. cerevisiae deletion strains, locus YLR102C, strain apc9, active compounds read low 1.01 | S. cerevisiae deletion strains, locus YLR113W, strain HOG1, active compounds read low 1.05 | S. cerevisiae deletion strains, locus YLR221C, strain rsa3, active compounds read low 1.01 | S. cerevisiae deletion strains, locus YLR258W, strain gsy2, active compounds read low 1.02 | S. cerevisiae deletion strains, locus YLR262C, strain YPT6 (second series), active compounds read low 1.01 | S. cerevisiae deletion strains, locus YLR262C, strain YPT6, active compounds read low 1.05 | S. cerevisiae deletion strains, locus YLR268W, strain sec22, active compounds read low 1.04 | S. cerevisiae deletion strains, locus YLR320W, strain mms22, active compounds read low 1.02 | S. cerevisiae deletion strains, locus YLR330W, strain CHS5, active compounds read low 1 | S. cerevisiae deletion strains, locus YLR342W, strain FKS1 (second series), active compounds read low 0.997 | S. cerevisiae deletion strains, locus YLR342W, strain FKS1, active compounds read low 1.01 | S. cerevisiae deletion strains, locus YLR357W, strain rsc2, active compounds read low 1.03 | S. cerevisiae deletion strains, locus YLR370C, strain arc18, active compounds read low 1.02 | S. cerevisiae deletion strains, locus YLR371W, strain rom2, active compounds read low 1.03 | S. cerevisiae deletion strains, locus YLR384C, strain iki3, active compounds read low 1.01 | S. cerevisiae deletion strains, locus YLR418C, strain cdc73, active compounds read low 1.05 | S. cerevisiae deletion strains, locus YML016C, strain PPZ1, active compounds read low 1.01 | S. cerevisiae deletion strains, locus YML032C, strain rad52, active compounds read low 1.04 | S. cerevisiae deletion strains, locus YML120C, strain ndi1, active compounds read low 1.01 | S. cerevisiae deletion strains, locus YML124C, strain tub3, active compounds read low 1.01 | S. cerevisiae deletion strains, locus YMR058W, strain fet3, active compounds read low 1.02 | S. cerevisiae deletion strains, locus YMR078C, strain ctf18, active compounds read low 1.03 | S. cerevisiae deletion strains, locus YMR125W, strain sto1, active compounds read low 1.02 | S. cerevisiae deletion strains, locus YMR129W, active compounds read low 1.03 | S. cerevisiae deletion strains, locus YMR205C, strain PFK2, active compounds read low 1.02 | S. cerevisiae deletion strains, locus YMR223W, strain ubp8, active compounds read low 1.02 | S. cerevisiae deletion strains, locus YMR231W, strain pep5, active compounds read low 1.01 | S. cerevisiae deletion strains, locus YMR263W, strain SAP30, active compounds read low 1.01 | S. cerevisiae deletion strains, locus YMR307W, strain GAS1, active compounds read low 0.992 and 0.991 | S. cerevisiae deletion strains, locus YNL067W, strain RPL9B, active compounds read low 1.01 | S. cerevisiae deletion strains, locus YNL071W, strain lat1, active compounds read low 1.02 | S. cerevisiae deletion strains, locus YNL128W, strain TEP1, active compounds read low 1.02 and 0.999 | S. cerevisiae deletion strains, locus YNL153C, strain GIM3, active compounds read low 1.01 and 1.02 | S. cerevisiae deletion strains, locus YNL175C, strain NOP13, active compounds read low 1.02 | S. cerevisiae deletion strains, locus YNL183C, strain NPR1, active compounds read low 0.935 | S. cerevisiae deletion strains, locus YNL197C, strain WHI3, active compounds read low 1.01 | S. cerevisiae deletion strains, locus YNL209W, strain ssb2, active compounds read low 1.02 | S. cerevisiae deletion strains, locus YNL224C, strain SQS1, active compounds read low 1.03 | S. cerevisiae deletion strains, locus YNL233W, strain BNI4, active compounds read low 1.01 | S. cerevisiae deletion strains, locus YNL248C, strain rpa49, active compounds read low 1 | S. cerevisiae deletion strains, locus YNL250W, strain rad50, active compounds read low 1.02 | S. cerevisiae deletion strains, locus YNL271C, strain bni1, active compounds read low 1.02 | S. cerevisiae deletion strains, locus YNL298W, strain CLA4, active compounds read low 1.02 | S. cerevisiae deletion strains, locus YNL307C, strain MCK1, active compounds read low 1.03 | S. cerevisiae deletion strains, locus YNL322C, strain KRE1 (second series), active compounds read low 1.02 | S. cerevisiae deletion strains, locus YNL322C, strain KRE1, active compounds read low 1.01 | S. cerevisiae deletion strains, locus YNR049C, strain mso1, active compounds read low 1.02 | S. cerevisiae deletion strains, locus YNR052C, strain pop2, active compounds read low 1.02 | S. cerevisiae deletion strains, locus YOL006C, strain TOP1, active compounds read low 1.07 | S. cerevisiae deletion strains, locus YOL012C, strain htz1 1.27 | S. cerevisiae deletion strains, locus YOL147C, strain pex11, active compounds read low 1.02 | S. cerevisiae deletion strains, locus YOR001W, strain rrp6, active compounds read low 1.02 | S. cerevisiae deletion strains, locus YOR061W, strain CKA2, active compounds read low 1.01 | S. cerevisiae deletion strains, locus YOR069W, strain VPS5, active compounds read low 1 | S. cerevisiae deletion strains, locus YOR070C, strain gyp1, active compounds read low 1.02 | S. cerevisiae deletion strains, locus YOR080W, strain dia2, active compounds read low 1.02 | S. cerevisiae deletion strains, locus YOR083W, strain WHI5 (second series), active compounds read low 1.02 | S. cerevisiae deletion strains, locus YOR083W, strain WHI5, active compounds read low 1.01 | S. cerevisiae deletion strains, locus YOR106W, strain vam3, active compounds read low 1.01 | S. cerevisiae deletion strains, locus YOR136W, strain idh2, active compounds read low 1.02 | S. cerevisiae deletion strains, locus YOR144C, strain elg1, active compounds read low 1.02 | S. cerevisiae deletion strains, locus YOR184W, strain ser1, active compounds read low 1.04 | S. cerevisiae deletion strains, locus YOR231W, strain MKK1, active compounds read low 0.999 | S. cerevisiae deletion strains, locus YOR265W, strain rbl2, active compounds read low 1.02 | S. cerevisiae deletion strains, locus YOR270C, strain vph1, active compounds read low 1.04 | S. cerevisiae deletion strains, locus YOR290C, strain snf2, active compounds read low 1.02 | S. cerevisiae deletion strains, locus YOR316C, strain cot1, active compounds read low 1.02 | S. cerevisiae deletion strains, locus YPL051W, strain arl3, active compounds read low 1.02 | S. cerevisiae deletion strains, locus YPL055C, strain LGE1, active compounds read low 1.03 | S. cerevisiae deletion strains, locus YPL078C, strain atp4, active compounds read low 1.03 | S. cerevisiae deletion strains, locus YPL106C, strain sse1, active compounds read low 1.01 | S. cerevisiae deletion strains, locus YPL240C, strain hsp82, active compounds read low 1.03 | S. cerevisiae deletion strains, locus YPL241C, strain CIN2, active compounds read low 1.01 and 1 | S. cerevisiae deletion strains, locus YPL256C, strain CLN2, active compounds read low 0.983 | S. cerevisiae deletion strains, locus YPR119W, strain clb2, active compounds read low 1.03 | S. cerevisiae deletion strains, locus YPR141C, strain kar3, active compounds read low 1.02 | S. cerevisiae deletion strains, locus YPR163C, strain tif3, active compounds read low 1.03 | S. cerevisiae deletion strains, locus YPR167C, strain met16, active compounds read low 1.03 | S. cerevisiae deletion strains, strain wtn01, active compounds read low 1.02 | S. cerevisiae strains, strain wild type, active compounds read low 1.01
